In PubChem BioAssay (Tox21):
Inconclusive results are not listed. The source made the active and inactive calls. Unless noted, calls follow the shape of the dose curve; as a rule, active = well fitted curve in the direction sought with a large enough effect in the repeat runs; inconclusive = weak or mixed curves; inactive = no such curve, though single readings can be large; an effect the other way counts as inactive or inconclusive.

Experiments:
[1] = qHTS assay to identify small molecule agonists of the estrogen receptor alpha (ER-alpha) signaling pathway in the presence of an antagonist - cell viability counter screen (AID 1259386);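 also: series mostly up to about 92 µM; cells exposed to compounds for 22 h at 37 °C before the viability read; nearly all actives have a fitted effect of over 30% in size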
Summary of the method: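 Cells are starved of estrogens for 5 days in charcoal-stripped serum, seeded for 24hr and co-treated with ICI-182,780 (10.0nM final) and test compounds. After 22hr at 37C, viability is read as CellTiter-Fluor fluorescence.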

[2] = target: Progesterone receptor (Homo sapiens) (UniProt P06401); test: qHTS assay to identify small molecule agonists of the progesterone receptor (PR) signaling pathway (AID 1346784; calls by dose curve; also: nearly all actives have a fitted effect of over 30% in size)
Progesterone receptor (Homo sapiens), sequence (P06401 whole entry, looked up): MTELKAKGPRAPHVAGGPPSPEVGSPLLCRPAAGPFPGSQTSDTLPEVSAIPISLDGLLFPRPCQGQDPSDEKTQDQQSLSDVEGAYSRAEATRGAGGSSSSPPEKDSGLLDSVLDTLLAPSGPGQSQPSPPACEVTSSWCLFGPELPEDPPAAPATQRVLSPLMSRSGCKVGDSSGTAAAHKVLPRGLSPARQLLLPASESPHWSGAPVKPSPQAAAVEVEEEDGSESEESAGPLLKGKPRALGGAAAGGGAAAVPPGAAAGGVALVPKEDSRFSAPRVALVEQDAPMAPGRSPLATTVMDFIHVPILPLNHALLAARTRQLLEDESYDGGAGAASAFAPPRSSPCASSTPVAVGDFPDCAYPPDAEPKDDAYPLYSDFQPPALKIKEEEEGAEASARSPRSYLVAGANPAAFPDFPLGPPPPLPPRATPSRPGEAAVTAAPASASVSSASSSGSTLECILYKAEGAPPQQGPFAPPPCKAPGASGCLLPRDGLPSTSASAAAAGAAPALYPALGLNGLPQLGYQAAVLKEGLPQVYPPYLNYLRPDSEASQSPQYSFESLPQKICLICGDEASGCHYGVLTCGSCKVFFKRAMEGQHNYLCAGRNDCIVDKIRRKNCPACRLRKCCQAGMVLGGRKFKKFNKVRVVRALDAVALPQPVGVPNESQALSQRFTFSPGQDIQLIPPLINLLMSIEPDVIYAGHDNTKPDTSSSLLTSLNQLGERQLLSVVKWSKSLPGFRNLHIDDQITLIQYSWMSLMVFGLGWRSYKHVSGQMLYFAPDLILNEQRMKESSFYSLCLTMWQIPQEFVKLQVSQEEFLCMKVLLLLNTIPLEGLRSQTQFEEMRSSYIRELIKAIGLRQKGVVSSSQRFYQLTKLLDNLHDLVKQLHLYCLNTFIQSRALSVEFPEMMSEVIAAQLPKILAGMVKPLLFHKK
Summary of the method: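 PR-UAS-bla HEK 293T cells (beta-lactamase reporter under UAS) in 2% charcoal-stripped FBS, dosed with 23 nL compound after 6 hr, incubated 16hr at 37C. LiveBLAzer B/G FRET substrate added, fluorescence read after 2 hours.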

[3] = target: Progesterone receptor (Homo sapiens) (UniProt P06401); test: qHTS assay to identify small molecule antagonists of the progesterone receptor (PR) signaling pathway (AID 1346795; active = well fitted inhibition curve with a large enough effect in the signal ratio in the repeat runs, not every such curve was filed as active; the % refers to the signal ratio)
Summary of the method: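 PR-UAS-bla HEK293T cells with beta-lactamase reporter under UAS control, in 2% charcoal-stripped FBS, treated with compounds plus 1 nM promegestone (R5020, final) for 16 hr at 37C. Read-out: FRET beta-lactamase substrate fluorescence after 2 hr at room temperature.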

[4] = qHTS assay to identify small molecule antagonists of the progesterone receptor (PR) signaling pathway - cell viability counter screen (AID 1346798); also: series mostly up to about 92 µM; nearly all actives have a fitted effect of over 50% in size
Summary of the method: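 PR-UAS-bla HEK293T cells, 3,000/well in 2% charcoal-stripped FBS medium, dosed with compounds plus R5020 agonist and incubated 16 h at 37C. Viability then measured in the same wells by CellTiter-Glo luminescence after 30 min at RT.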

[5] = qHTS assay to identify small molecule agonists of the progesterone receptor (PR) signaling pathway - cell viability counter screen (AID 1346799; calls by dose curve; also: nearly all actives have a fitted effect of over 45% in size)
Summary of the method: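 Counter screen in the PR-UAS-bla HEK293T wells (2% charcoal-stripped FBS, 16 h compound exposure at 37 C) after the bla read. CellTiter-Glo added, 30 min at room temperature, luminescence read as cell viability.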

[6] = qHTS assay to identify small molecule antagonists of the TGF-beta/Smad signaling pathway - cell viability counter screen (AID 1346824); also: nearly all actives have a fitted effect of over 50% in size
Summary of the method: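 SBE-bla HEK 293T cells, incubated overnight, then compound plus 0.25 ng/mL TGF-beta1 (stock added) for 5 hr at 37 C. Viability was read in the same wells by CellTiter-Glo luminescence after 30 min at room temperature.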

[7] = qHTS assay to identify small molecule agonists of the TGF-beta/Smad signaling pathway - cell viability counter screen (AID 1346829); also: top concentration of the series differs between compounds; nearly all actives have a fitted effect of over 45% in size
Summary of the method: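 HEK 293T SBE-bla line, 5 hr compound exposure at 37 C, multiplexed CellTiter-Glo viability read by luminescence.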

[8] = qHTS assay to identify small molecule agonists of the TGF-beta/Smad signaling pathway (AID 1346859; active = well fitted activation curve with a large enough effect in the signal ratio in the repeat runs, not every such curve was filed as active; the % refers to the signal ratio; also: series mostly up to about 77 µM)
Summary of the method: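 SBE-bla HEK293T cells plated overnight, then compound exposure for 5 h at 37 C. Beta-lactamase reporter read with LiveBLAzer B/G FRET substrate after 2 h at room temperature, fluorescence at 405 nm excitation, 460/530 nm emission.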

[9] = target: Thyrotropin-releasing hormone receptor (Homo sapiens) (UniProt P34981); test: qHTS assay to identify small molecule agonists of the thyrotropin-releasing hormone receptor (TRHR) signaling pathway (AID 1346891; calls by dose curve; also: series mostly up to about 58 µM)
Thyrotropin-releasing hormone receptor (Homo sapiens), sequence (P34981 whole entry, looked up): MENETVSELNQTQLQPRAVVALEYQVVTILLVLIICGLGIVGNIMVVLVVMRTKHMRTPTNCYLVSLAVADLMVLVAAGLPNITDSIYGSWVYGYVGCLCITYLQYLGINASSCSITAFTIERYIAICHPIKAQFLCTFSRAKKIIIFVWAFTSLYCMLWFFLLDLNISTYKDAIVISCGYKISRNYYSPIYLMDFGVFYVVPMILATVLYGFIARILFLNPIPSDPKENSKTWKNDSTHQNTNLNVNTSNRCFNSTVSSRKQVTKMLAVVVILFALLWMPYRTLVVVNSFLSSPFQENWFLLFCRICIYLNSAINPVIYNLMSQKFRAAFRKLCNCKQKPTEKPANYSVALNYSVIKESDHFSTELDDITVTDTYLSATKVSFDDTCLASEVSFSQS
Summary of the method: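 HEK293 cells expressing TRHR plated 18 h at 37 C/5% CO2, calcium dye-loaded 2 h at 37 C, then compound added (agonist mode); kinetic calcium fluorescence read 3 min at 1 s intervals; 15 concentrations in triplicate.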

[10] = Human pregnane X receptor (PXR) small molecule agonists, qHTS cell viability counter screen (AID 1346977); also: nearly all actives have a fitted effect of over 50% in size
Summary of the method: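 PXR-Luc HepG2 cells (2,000/well, 5% charcoal-stripped FBS) preincubated 5 hr, then exposed to compounds 24 hr at 37 C. Viability read in the same wells by CellTiter-Fluor fluorescence, reagent added at 23 hr, 1 hr incubation.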

[11] = Caspase-3/7 induction in HepG2 cells by small molecules, qHTS assay (AID 1346978); also: nearly all actives have a fitted effect of over 15% in size
Summary of the method: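 Wild-type HepG2 cells, 2,000/well, settled 5 hr at 37 C and 5% CO2, then compound-treated for 17 hr; caspase-3/7 activity read by luminescent Caspase-Glo 3/7 after 30 min at room temperature.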

[12] = Caspase-3/7 induction in CHO-K1 cells by small molecules, qHTS cell viability counter screen (AID 1346979); also: nearly all actives have a fitted effect of over 35% in size
Summary of the method: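 Wild-type CHO-K1 cells (1,500/well) treated with compound after 5 h plating; after 16 h at 37C, viability read as CellTiter-Fluor fluorescence following 1 h reagent incubation, in the same wells as the caspase read.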

[13] = Caspase-3/7 induction in CHO-K1 cells by small molecules, qHTS assay (AID 1346980); also: nearly all actives have a fitted effect of over 15% in size
Summary of the method: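 Wild-type CHO-K1 cells exposed to compounds for 17hr at 37 C, 5% CO2. Caspase-3/7 activity then measured by Caspase-Glo 3/7 luminescence after 30min at room temperature.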

[14] = Caspase-3/7 induction in HepG2 cells by small molecules, qHTS cell viability counter screen (AID 1346981); also: series mostly up to about 92 µM; nearly all actives have a fitted effect of over 30% in size
Summary of the method: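 Steps: seed 2,000 HepG2 cells per well; incubate 5 hr at 37 C; pin-add compounds in DMSO; incubate 16 hr; add CellTiter-Fluor; after 1 hr at 37 C and 5% CO2, read fluorescence.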

[15] = target: Nuclear receptor subfamily 1 group I member 2 (Homo sapiens) (UniProt O75469); test: Human pregnane X receptor (PXR) small molecule agonists, qHTS assay (AID 1346982); also: nearly all actives have a fitted effect of over 35% in size
Nuclear receptor subfamily 1 group I member 2 (Homo sapiens), sequence (O75469 whole entry, looked up): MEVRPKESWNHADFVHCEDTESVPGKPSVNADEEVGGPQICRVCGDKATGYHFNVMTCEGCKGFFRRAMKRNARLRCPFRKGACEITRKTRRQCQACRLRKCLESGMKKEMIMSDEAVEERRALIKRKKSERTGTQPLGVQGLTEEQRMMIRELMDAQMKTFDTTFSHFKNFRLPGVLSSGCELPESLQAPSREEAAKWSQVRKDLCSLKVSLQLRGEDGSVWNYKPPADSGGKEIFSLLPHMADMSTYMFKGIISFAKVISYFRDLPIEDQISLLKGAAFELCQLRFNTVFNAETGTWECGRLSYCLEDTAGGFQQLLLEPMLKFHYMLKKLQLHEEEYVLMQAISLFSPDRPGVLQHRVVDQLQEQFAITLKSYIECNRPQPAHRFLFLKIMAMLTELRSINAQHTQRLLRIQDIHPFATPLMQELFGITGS
Summary of the method: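 Agonist mode qHTS: PXR-Luc HepG2 cells plated 5 hr before DMSO-dissolved compounds were pinned in, cultured 24 hr at 37 C, 5% CO2; ONE-Glo luminescence readout.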

[16] = target: Nuclear receptor subfamily 1 group I member 2 (Rattus norvegicus) (UniProt Q9R1A7); test: Rat pregnane X receptor (rPXR) activation by small molecules, qHTS assay (AID 1346983); settings: rPXR luciferase reporter cells, One-Glo luminescence, 24 h; hits give high values; also: nearly all actives have a fitted effect of over 20% in size
Nuclear receptor subfamily 1 group I member 2 (Rattus norvegicus), sequence (Q9R1A7 whole entry, looked up): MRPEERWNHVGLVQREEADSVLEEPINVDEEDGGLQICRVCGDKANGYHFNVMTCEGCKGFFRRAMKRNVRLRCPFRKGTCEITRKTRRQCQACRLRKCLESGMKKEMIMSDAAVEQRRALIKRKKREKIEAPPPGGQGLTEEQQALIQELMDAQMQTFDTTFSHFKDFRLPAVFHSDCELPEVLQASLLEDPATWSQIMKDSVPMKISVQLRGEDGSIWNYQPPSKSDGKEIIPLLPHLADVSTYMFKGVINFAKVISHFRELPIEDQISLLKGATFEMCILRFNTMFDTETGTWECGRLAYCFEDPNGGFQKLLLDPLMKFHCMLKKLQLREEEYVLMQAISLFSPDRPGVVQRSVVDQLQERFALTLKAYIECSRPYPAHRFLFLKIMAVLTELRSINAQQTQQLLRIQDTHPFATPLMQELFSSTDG
Summary of the method: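 Cell-based rPXR activation assay: rPXR cells, 2,000 per well, rested 5hr at 37 C, then exposed to compounds in DMSO for 24 hr at 37 C. Luciferase activity read by One-Glo luminescence after 30 min at room temperature.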

[17] = target: Nuclear receptor subfamily 1 group I member 2 (Homo sapiens) (UniProt O75469); test: CYP3A4 induction through human pregnane X receptor (PXR) by small molecules, qHTS assay (AID 1346984); also: nearly all actives have a fitted effect of over 40% in size
Summary of the method: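 Steps: seed DPX-2 cells, 5 hr at 37C; pin-transfer compounds; 24 hr at 37C; add Luciferin-IPA (3uM final), 3 hr at 37C; add One-Glo, 30 min RT; read luminescence.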

[18] = target: Nuclear receptor subfamily 1 group I member 2 (Homo sapiens) (UniProt O75469); test: Human pregnane X receptor (PXR) activation by small molecules, qHTS assay (AID 1346985); also: nearly all actives have a fitted effect of over 40% in size
Summary of the method: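 DPX-2 cells (HepG2 co-transfected with a PXR response element and a CYP3A4-promoter luciferase construct) were seeded at 2,000 per well, rested 5 hr at 37C, then exposed to DMSO-dissolved compounds for 24 hr. Activation was read as luciferase luminescence.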

[19] = target: Thyrotropin-releasing hormone receptor (Homo sapiens) (UniProt P34981); test: qHTS assay to identify small molecule antagonists of the thyrotropin-releasing hormone receptor (TRHR) signaling pathway (AID 1346877; active = well fitted inhibition curve with a large enough effect in the repeat runs, not every such curve was filed as active; also: series mostly up to about 51 µM)
Summary of the method: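 Cells (TRHR-HEK293) are plated and kept 18 h at 37 °C/5% CO2. A calcium-sensitive dye is added for 2 h, compound follows for 5 min at room temperature, and TRH is then given at 1 nM final.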
% is scaled to controls: 0 for no effect and ±100 for the full control effect.

CCOC(=O)c1ccc(OC(=O)CCCCCN=C(N)N)cc1
inactive: Potency [1] | Potency [2] | Potency [3] | Potency [4] | Potency [5] | outcome [6] | outcome [7] | outcome [8] | outcome [9] | Potency [10] | Potency [11] | Potency [12] | outcome [13] | Potency [14] | Potency [15] | max activation [16] 0.318% | Potency [17] | Potency [18]

N#Cc1ccc(C(=O)O)cc1
inactive: Potency [1] | Potency [2] | Potency [3] | outcome [6] | outcome [7] | outcome [8] | outcome [19] | outcome [9] | Potency [10] | Potency [11] | outcome [13] | Potency [14] | Potency [15]

Cc1ccccc1OCC(O)CO (configuration not stated)
inactive: Potency [1] | Potency [2] | Potency [3] | Potency [4] | Potency [5] | outcome [6] | outcome [7] | outcome [8] | Potency [10] | Potency [11] | Potency [12] | Potency [14] | max activation [16] -0.0648%

CCCCCCCCC(=O)Cl
inactive: Potency [1] | Potency [2] | Potency [3] | Potency [4] | Potency [5] | outcome [7] | outcome [8] | outcome [19] | outcome [9] | Potency [10] | Potency [11] | Potency [12] | outcome [13] | Potency [14]

CC[C@H](C)C(=O)O[C@H]1C[C@H](O)C=C2C=C[C@H](C)[C@H](CC[C@@H](O)C[C@@H](O)CC(=O)O)[C@H]21
inactive: Potency [1] | Potency [2] | Potency [3] | Potency [4] | Potency [5] | outcome [6] | outcome [7] | outcome [8] | Potency [10] | Potency [11] | Potency [12] | outcome [13] | Potency [14] | Potency [15] | Potency [17] | Potency [18]

CNS(=O)(=O)CCc1ccc2[nH]cc(C3CCN(C)CC3)c2c1
inactive: Potency [1] | Potency [2] | Potency [3] | Potency [4] | Potency [5] | outcome [8] | outcome [19] | outcome [9] | Potency [10] | Potency [12] | Potency [14]

C[Si](C)=O
inactive: activity change, negative = cytotoxicity [1] 2.9% [at 8.39 µM] | activation [2] 1.46% [at 8.39 µM] | activity change, negative = inhibition [3] 12.9% [at 8.39 µM] | activity change, negative = cytotoxicity [4] 4.63% [at 8.39 µM] | activity change, negative = cytotoxicity [5] 7.66% [at 8.39 µM] | viability change, negative = cytotoxic [6] 0.719% [at 6.97 µM] | activity change, negative = cytotoxicity [7] 3.98% [at 6.97 µM] | activation [8] -0.731% [at 6.97 µM] | activity change, negative = cytotoxicity [10] 7.41% [at 8.39 µM] | caspase activation [11] 0.773% [at 8.39 µM] | activity change, negative = cytotoxicity [12] 1.4% [at 8.39 µM] | caspase-3/7 activation [13] 0.203% [at 8.39 µM] | activity change, negative = cytotoxicity [14] 6.01% [at 8.39 µM] | activation [15] 16.2% [at 8.39 µM]

O=C1c2ccccc2C(=O)N1CCl
inactive: Potency [1] | Potency [2] | Potency [3] | Potency [4] | Potency [5] | outcome [6] | outcome [7] | outcome [8] | outcome [19] | outcome [9] | Potency [12] | outcome [13] | Potency [14] | Potency [15]

C=Cc1ccccn1
inactive: Potency [1] | Potency [2] | Potency [3] | Potency [4] | Potency [5] | outcome [6] | outcome [8] | outcome [19] | outcome [9] | Potency [10] | outcome [13] | Potency [14] | Potency [15]

CCOCCOC(=O)/C=C/c1ccc(OC)cc1
inactive: Potency [1] | Potency [2] | Potency [3] | Potency [4] | outcome [7] | outcome [8] | Potency [10] | Potency [11] | Potency [12] | outcome [13] | Potency [14] | Potency [15]

CC(C)CC(=O)O
inactive: Potency [1] | Potency [2] | Potency [3] | Potency [4] | Potency [5] | outcome [7] | outcome [8] | outcome [19] | outcome [9] | Potency [10] | Potency [11] | Potency [12] | Potency [14]

NCCN1CCOCC1
inactive: Potency [1] | Potency [2] | Potency [3] | Potency [4] | Potency [5] | outcome [6] | outcome [8] | outcome [19] | outcome [9] | Potency [10] | Potency [11] | Potency [12] | Potency [14]

C=C(C)C(=O)OCC(C)(C)COC(=O)C(=C)C
inactive: Potency [1] | Potency [2] | Potency [3] | Potency [4] | Potency [5] | outcome [7] | outcome [8] | outcome [19] | outcome [9] | Potency [10] | Potency [11] | Potency [12] | outcome [13] | Potency [14] | Potency [15]

CCC(C)(CCC(C)C)C(=O)O (configuration not stated)
inactive: Potency [1] | Potency [2] | Potency [4] | Potency [5] | outcome [6] | outcome [7] | outcome [8] | Potency [11] | Potency [12] | Potency [14] | Potency [15]

O=C(OCC1(COC(=O)c2cccnc2)CCCC(COC(=O)c2cccnc2)(COC(=O)c2cccnc2)C1O)c1cccnc1
inactive: Potency [2] | Potency [3] | Potency [4] | Potency [5] | outcome [6] | outcome [7] | outcome [8] | Potency [10] | Potency [11] | Potency [12] | outcome [13] | Potency [14] | Potency [15]

CC(C)NCC(O)COc1ccc(COCCOC(C)C)cc1 (configuration not stated)
inactive: Potency [1] | Potency [3] | Potency [4] | Potency [5] | outcome [6] | outcome [7] | outcome [8] | outcome [19] | outcome [9] | Potency [10] | Potency [12] | Potency [14] | Potency [15] | Potency [17] | Potency [18]

CCCOC(=O)C(C)O (configuration not stated)
inactive: Potency [1] | Potency [2] | Potency [4] | Potency [5] | outcome [6] | outcome [8] | outcome [19] | outcome [9] | Potency [10] | Potency [11] | Potency [12] | outcome [13] | Potency [14] | Potency [15]
